Hit rate of the full screen: of about 5,500 compounds, about 2,000 (36%) were called active. Another 18% or so got no clear call; they are omitted. Cut-off read from the data, not from the text of the source: active = normalized growth mostly below about 0.91 (no sharp cut-off); inconclusive = no clear call, values can overlap the other calls; inactive = mostly above about 0.92. The list shows a part of the results.
Test: chemical genetic growth profiling, strain panel (AID 1159580);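 note: tested at 20 µM; growth read once vehicle control cultures reached saturation at 30 °C; 1 = growth at the plate median or of vehicle wells; lower values mean less growth of the strain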
Settings: growth OD

Measured: normalized growth

Cc1ccc(Cl)c(Nc2ccccc2C(=O)O)c1Cl
active: S. cerevisiae deletion strains, locus YJR075W, strain HOC1, stronger effect = lower value 0.877 | S. cerevisiae deletion strains, locus YKL160W, strain elf1, stronger effect = lower value 0.824 | S. cerevisiae deletion strains, locus YKR001C, strain vps1, stronger effect = lower value 0.581 | S. cerevisiae deletion strains, locus YKR026C, strain gcn3, stronger effect = lower value 0.893 | S. cerevisiae deletion strains, locus YKR091W, strain srl3, stronger effect = lower value 0.879 | S. cerevisiae deletion strains, locus YLL001W, strain dnm1, stronger effect = lower value 0.815 | S. cerevisiae deletion strains, locus YLL026W, stronger effect = lower value 0.893 | S. cerevisiae deletion strains, locus YLL041C, strain sdh2, stronger effect = lower value 0.886 | S. cerevisiae deletion strains, locus YLR027C, strain aat2, stronger effect = lower value 0.907 | S. cerevisiae deletion strains, locus YLR039C, strain RIC1, stronger effect = lower value 0.399 | S. cerevisiae deletion strains, locus YLR102C, strain apc9, stronger effect = lower value 0.887 | S. cerevisiae deletion strains, locus YLR221C, strain rsa3, stronger effect = lower value 0.809 | S. cerevisiae deletion strains, locus YLR258W, strain gsy2, stronger effect = lower value 0.852 | S. cerevisiae deletion strains, locus YLR262C, strain YPT6 (second series), stronger effect = lower value 0.499 | S. cerevisiae deletion strains, locus YLR262C, strain YPT6, stronger effect = lower value 0.492 | S. cerevisiae deletion strains, locus YLR268W, strain sec22, stronger effect = lower value 0.77 | S. cerevisiae deletion strains, locus YLR320W, strain mms22, stronger effect = lower value 0.659 | S. cerevisiae deletion strains, locus YLR330W, strain CHS5, stronger effect = lower value 0.893 | S. cerevisiae deletion strains, locus YLR342W, strain FKS1 (second series), stronger effect = lower value 0.789 | S. cerevisiae deletion strains, locus YLR342W, strain FKS1, stronger effect = lower value 0.857 | S. cerevisiae deletion strains, locus YLR370C, strain arc18, stronger effect = lower value 0.83 | S. cerevisiae deletion strains, locus YLR371W, strain rom2, stronger effect = lower value 0.894 | S. cerevisiae deletion strains, locus YLR384C, strain iki3, stronger effect = lower value 0.893 | S. cerevisiae deletion strains, locus YLR418C, strain cdc73, stronger effect = lower value 0.649 | S. cerevisiae deletion strains, locus YML016C, strain PPZ1, stronger effect = lower value 0.894 | S. cerevisiae deletion strains, locus YML032C, strain rad52, stronger effect = lower value 0.862 | S. cerevisiae deletion strains, locus YML120C, strain ndi1, stronger effect = lower value 0.795 | S. cerevisiae deletion strains, locus YML124C, strain tub3, stronger effect = lower value 0.888 | S. cerevisiae deletion strains, locus YMR058W, strain fet3, stronger effect = lower value 0.866 | S. cerevisiae deletion strains, locus YMR078C, strain ctf18, stronger effect = lower value 0.896 | S. cerevisiae deletion strains, locus YMR125W, strain sto1, stronger effect = lower value 0.854 | S. cerevisiae deletion strains, locus YMR129W, stronger effect = lower value 0.889 | S. cerevisiae deletion strains, locus YMR205C, strain PFK2, stronger effect = lower value 0.737 | S. cerevisiae deletion strains, locus YMR223W, strain ubp8, stronger effect = lower value 0.82 | S. cerevisiae deletion strains, locus YMR231W, strain pep5, stronger effect = lower value 0.843 | S. cerevisiae deletion strains, locus YMR263W, strain SAP30, stronger effect = lower value 0.873 | S. cerevisiae deletion strains, locus YNL071W, strain lat1, stronger effect = lower value 0.702 | S. cerevisiae deletion strains, locus YNL175C, strain NOP13, stronger effect = lower value 0.907 | S. cerevisiae deletion strains, locus YNL197C, strain WHI3, stronger effect = lower value 0.893 | S. cerevisiae deletion strains, locus YNL209W, strain ssb2, stronger effect = lower value 0.917 | S. cerevisiae deletion strains, locus YNL224C, strain SQS1, stronger effect = lower value 0.915 | S. cerevisiae deletion strains, locus YNL307C, strain MCK1, stronger effect = lower value 0.645 | S. cerevisiae deletion strains, locus YNL322C, strain KRE1 (second series), stronger effect = lower value 0.903 | S. cerevisiae deletion strains, locus YNL322C, strain KRE1, stronger effect = lower value 0.893 | S. cerevisiae deletion strains, locus YNR049C, strain mso1, stronger effect = lower value 0.885 | S. cerevisiae deletion strains, locus YNR052C, strain pop2, stronger effect = lower value 0.835 | S. cerevisiae deletion strains, locus YOL147C, strain pex11, stronger effect = lower value 0.868 | S. cerevisiae deletion strains, locus YOR061W, strain CKA2, stronger effect = lower value 0.882 | S. cerevisiae deletion strains, locus YOR069W, strain VPS5, stronger effect = lower value 0.891 | S. cerevisiae deletion strains, locus YOR070C, strain gyp1, stronger effect = lower value 0.864 | S. cerevisiae deletion strains, locus YOR083W, strain WHI5, stronger effect = lower value 0.868 | S. cerevisiae deletion strains, locus YOR106W, strain vam3, stronger effect = lower value 0.85 | S. cerevisiae deletion strains, locus YOR144C, strain elg1, stronger effect = lower value 0.898 | S. cerevisiae deletion strains, locus YOR184W, strain ser1, stronger effect = lower value 0.621 | S. cerevisiae deletion strains, locus YOR265W, strain rbl2, stronger effect = lower value 0.892 | S. cerevisiae deletion strains, locus YOR270C, strain vph1, stronger effect = lower value 0.617 | S. cerevisiae deletion strains, locus YOR290C, strain snf2, stronger effect = lower value 0.746 | S. cerevisiae deletion strains, locus YOR316C, strain cot1, stronger effect = lower value 0.881 | S. cerevisiae deletion strains, locus YPL051W, strain arl3, stronger effect = lower value 0.771 | S. cerevisiae deletion strains, locus YPL078C, strain atp4, stronger effect = lower value 0.774 | S. cerevisiae deletion strains, locus YPL240C, strain hsp82, stronger effect = lower value 0.879 | S. cerevisiae deletion strains, locus YPL241C, strain CIN2, stronger effect = lower value 0.943 | S. cerevisiae deletion strains, locus YPR119W, strain clb2, stronger effect = lower value 0.87 | S. cerevisiae deletion strains, locus YPR163C, strain tif3, stronger effect = lower value 0.903 | S. cerevisiae deletion strains, locus YPR167C, strain met16, stronger effect = lower value 0.882 | S. cerevisiae deletion strains, strain wtn01, stronger effect = lower value 0.859 | S. cerevisiae strains, strain wild type, stronger effect = lower value 0.888
inactive: S. cerevisiae deletion strains, locus YJR066W, strain TOR1, stronger effect = lower value 0.963 | S. cerevisiae deletion strains, locus YKL009W, strain mrt4, stronger effect = lower value 0.97 | S. cerevisiae deletion strains, locus YKL068W, stronger effect = lower value 0.975 | S. cerevisiae deletion strains, locus YKL085W, strain MDH1 (second series), stronger effect = lower value 0.957 | S. cerevisiae deletion strains, locus YKL085W, strain MDH1, stronger effect = lower value 0.957 | S. cerevisiae deletion strains, locus YLR058C, strain SHM2, stronger effect = lower value 0.895 | S. cerevisiae deletion strains, locus YLR113W, strain HOG1, stronger effect = lower value 1.02 | S. cerevisiae deletion strains, locus YLR357W, strain rsc2, stronger effect = lower value 0.994 | S. cerevisiae deletion strains, locus YMR307W, strain GAS1, stronger effect = lower value 0.638 | S. cerevisiae deletion strains, locus YNL067W, strain RPL9B, stronger effect = lower value 0.92 | S. cerevisiae deletion strains, locus YNL153C, strain GIM3, stronger effect = lower value 0.898 | S. cerevisiae deletion strains, locus YNL183C, strain NPR1, stronger effect = lower value 0.992 | S. cerevisiae deletion strains, locus YNL233W, strain BNI4, stronger effect = lower value 0.913 | S. cerevisiae deletion strains, locus YNL248C, strain rpa49, stronger effect = lower value 0.931 | S. cerevisiae deletion strains, locus YNL250W, strain rad50, stronger effect = lower value 0.993 | S. cerevisiae deletion strains, locus YNL271C, strain bni1, stronger effect = lower value 0.955 | S. cerevisiae deletion strains, locus YNL298W, strain CLA4, stronger effect = lower value 0.932 | S. cerevisiae deletion strains, locus YOL006C, strain TOP1, stronger effect = lower value 0.697 | S. cerevisiae deletion strains, locus YOL012C, strain htz1 0.653 | S. cerevisiae deletion strains, locus YOR001W, strain rrp6, stronger effect = lower value 0.95 | S. cerevisiae deletion strains, locus YOR080W, strain dia2, stronger effect = lower value 0.914 | S. cerevisiae deletion strains, locus YOR083W, strain WHI5 (second series), stronger effect = lower value 0.971 | S. cerevisiae deletion strains, locus YOR136W, strain idh2, stronger effect = lower value 0.953 | S. cerevisiae deletion strains, locus YOR231W, strain MKK1, stronger effect = lower value 1.01 | S. cerevisiae deletion strains, locus YPL106C, strain sse1, stronger effect = lower value 1.04 | S. cerevisiae deletion strains, locus YPL256C, strain CLN2, stronger effect = lower value 0.996 | S. cerevisiae deletion strains, locus YPR141C, strain kar3, stronger effect = lower value 0.963

Reference: PubChem BioAssay AID1159580 (chemical genetic matrix, 2015)
